# Results filed as inconclusive are left out. Entries that show only a call come without a potency. More than one record can exist for a structure, and the calls need not agree. The source made the active and inactive calls. Calls come from the whole dose curve.
# Test: p53 small molecule agonists, cell-based qHTS assay with human liver microsomes: qHTS cell viability counter screen (AID 1963579); note: nearly all actives have a fitted effect of over 45% in size
# Conditions: p53RE-bla HCT-116 viability, ATP luminescence, 16 h, HLM; series mostly up to 66 µM; activity change, negative = cytotoxicity: at the top concentration
# Description: National Center for Advancing Translational Sciences [NCATS]
# Division of Preclinical Innovation [DPI]
# U.S. Environmental Protection Agency [EPA]
# National Institutes of Environmental Health Sciences [NIEHS]
# National Toxicology Program [NTP]
# U.S. Food and Drug Administration [FDA]
# p53, a tumor suppressor protein, is activated following cellular insult, including DNA damage and other cellular stresses. The activation of p53 regulates cell fate by inducing DNA repair, cell cycle arrest, apoptosis, or cellular senescence. The activation of p53, therefore, is a good indicator of DNA damage and other cellular stresses. […] The activation of the reporter gene under culture conditions can be detected by fluorescence intensity. This cell line was used to screen the Tox21 10K compound library in the condition of presence of human liver microsomes and to identify agonists that activate the p53 signaling pathway after in vitro metabolic activation (Ooka et al., Archive of Toxicology 96:1975-1987, 2022).
# Tox21 Assay Protocol Summary:
# The p53RE-bla cells were dispensed at 4,000cells/3ul/well in 1536-well black-clear bottom plates. After the assay plates were incubated at 37 C, 5% CO2 incubator for 5 hours, 23 nL of compounds dissolved in DMSO, positive controls or DMSO only was transferred to the assay plate. Following compound addition, 3 uL of human liver microsomes (XenoTech, Kansas City, KS) at final concentration of 0.5 mg/mL and 1uL of B-Nicotinamide adenine dinucleotide 2'-phosphate (NADPH) at final concentration of 0.5 mg/mL were transferred to the assay plate. The plates were incubated at 37 C for 16 hours. 1 uL of LiveBLAzer detection mixture was added to each well and the plates were incubated at room temperature in the dark for 2 h. Fluorescence intensity at 460 and 530 nm emission and 405 nm excitation were measured by an Envision plate reader. For cell viability readout that measures cytotoxicity, 4 ul/well of CellTiter-Glo reagent was added into the assay plates using a Flying Reagent Dispenser. After 30 min incubation at room temperature, the luminescence intensity in the plates was measured using a ViewLux plate reader.
# Potency is the fitted concentration of half-maximal effect.
Compound,Potency,"activity change, negative = cytotoxicity"
O=C(O)C(=O)O,inactive,
C=CC(=O)NC(C)(C)CS(=O)(=O)O,inactive,
C=CCNC(N)=S,inactive,
COc1ccc2[nH]cc(CCNC(C)=O)c2c1,inactive,
NC(=O)NC1NC(=O)NC1=O (stereo not given),inactive,
COC(=O)c1ccccc1O,,6.81% (inactive)
N=C(N)c1ccc(OCCCCCOc2ccc(C(=N)N)cc2)cc1,inactive,
OC[C@H]1O[C@H](O[C@]2(CCl)O[C@H](CCl)[C@@H](O)[C@@H]2O)[C@H](O)[C@@H](O)[C@H]1Cl,inactive,
CN(C)CCOC(=O)COc1ccc(Cl)cc1,inactive,
CCOC(=O)NNc1nncc2ccccc12,inactive,
CCCCC(CC)CO (stereo not given),inactive,
C/C=C1/CC2C=CC1C2 (stereo not given),inactive,
CC(=O)Nc1ccccc1,inactive,
CC1(C)S[C@@H]2[C@H](NC(=O)[C@H](N)c3ccccc3)C(=O)N2[C@H]1C(=O)O,,1.93% [at 30.3 µM] (inactive)
CCCCC(CC)COC(=O)c1ccc(N(C)C)cc1 (stereo not given),inactive,
Cc1ccc(O)c(-n2nc3ccccc3n2)c1,50.9 µM (active) and inactive,
CCCCOC(=O)CC(CC(=O)OCCCC)(OC(C)=O)C(=O)OCCCC,inactive,
CCCCCCCCCCCCCC(=O)O,inactive,
[Na+],inactive,
O=C(O)c1ccc(S(=O)(=O)N(Cl)Cl)cc1,inactive,

Compound,Potency,"activity change, negative = cytotoxicity"
COc1ccc(O)cc1,inactive,
CC(C)(C)[C@@H](O)[C@@H](Cc1ccc(Cl)cc1)n1cncn1,inactive,
C=CN1CCCC1=O,inactive,
Cc1ccncc1,inactive,
Nc1ccc(S(=O)(=O)Nc2nccs2)cc1,inactive,
CC1=CC(=O)CC(C)(C)C1,inactive,
C/C=C/c1ccc(O)c(OC)c1,inactive,
C=C(C)C(=O)O[C@H]1C[C@@H]2CC[C@@]1(C)C2(C)C,inactive,
c1ccc2n[nH]nc2c1,inactive,
CCOC(=O)C(C#N)=C(c1ccccc1)c1ccccc1,inactive,
N#Cc1ccccc1,inactive,
CC/C(=C(\c1ccccc1)c1ccc(OCCN(C)C)cc1)c1ccccc1,inactive,
C[Si](O[Si](C)(C)C)O[Si](C)(C)C,inactive,
O=[N+]([O-])c1cccc(Cl)c1,inactive,
CCOC(=O)c1ccc(O)cc1,inactive,
O=S1(=O)CCCO1,inactive,
CCCCC1(COC(=O)CCC(=O)O)C(=O)N(c2ccccc2)N(c2ccccc2)C1=O,inactive,
CCNC(=S)NCC,inactive,
C=CC(C)CCCC(C)(C)O (stereo not given),inactive,
O=[N+]([O-])c1cc(C(F)(F)F)ccc1Cl,inactive,
